# The list is not random: actives were taken first. Their share in the collection is about 6.5%.
# FMDV inh = blocks foot and mouth disease virus; FMDV antiviral cell-based qHTS; Potency, µM (doses to about 57.9 µM), inactives show at the highest dose activity change, negative = inhibition, most hits filed as inhibitors; hit rate 1.2% among 410,000; calls by dose curve; tested in HEK293T cells; note: read-out not given here; potency is the fitted concentration of half-maximal effect; nearly all actives have a fitted effect of over 45% in size
# Lassa entry inh = Lassa virus entry inhibition; Lassa virus pseudotype entry inhibition, cell reporter; Potency, µM (titrated, usually from 37.9 µM), for the others: at the top dose activity change, negative = inhibition, most hits filed as inhibitors; hit rate 1.2% among 300,000; AID 540256; calls by dose curve; tested in HEK293 cells; note: potency is the fitted concentration of half-maximal effect; nearly all actives have a fitted effect of over 50% in size
# HCMV antiviral = inhibitors of human cytomegalovirus | AID 1259415 | HFF cells, HCMV-luciferase reporter, 72 h; stronger effect = lower value | activity change, negative = inhibition, % at 57.5 µM | hit rate 4.5% among 410,000; in the data active = activity change below about -60%; inconclusive = no clear call, values can overlap the other calls; inactive = above about -39%
#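 Two-dose cell screen: HFF monolayers treated with compounds and infected with luciferase-expressing HCMV at 1 PFU/cell, 72 h at 37C, then lysed for luciferase measurement.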
# VACV Venus inh = inhibitors of vaccinia virus (Venus reporter); Vaccinia virus Venus reporter expression, fluorescence; Potency, µM (top dose mostly 36.5 µM), for inactives: top-dose activity change, negative = inhibition, most hits filed as inhibitors; hit rate 0.46% among 330,000; calls by dose curve; tested in A549 cells; note: potency is the fitted concentration of half-maximal effect; nearly all actives have a fitted effect of over 30% in size
# MARV entry inh = Marburg virus entry inhibition; Marburg virus pseudotyped entry inhibition, cell reporter; Potency, µM (series often up to 37.8 µM), for the others: at the top dose activity change, negative = inhibition, most hits filed as inhibitors; hit rate 1.8% among 300,000; AID 540276; calls by dose curve; tested in HEK293 cells; note: potency is the fitted concentration of half-maximal effect
# Vaccinia mCherry = vaccinia inhibition (mCherry reporter); Vaccinia virus mCherry reporter infection, fluorescence; Potency, µM (series often up to 36.5 µM), for the others: at the highest dose activity change, negative = inhibition, most hits filed as inhibitors; hit rate 0.63% among 310,000; calls by dose curve; tested in A549 cells; note: potency is the fitted concentration of half-maximal effect; nearly all actives have a fitted effect of over 35% in size
# Starred values were filed as active, the others as inactive; i = inactive; ? = inconclusive; nt = no result given; [ ] = another dose, or the depositor's remark. % is set by controls: 0 for no effect and ±100 for the full control effect.
SMILES,FMDV inh,Lassa entry inh,HCMV antiviral,VACV Venus inh,MARV entry inh,Vaccinia mCherry
CCOc1ccc(C(=O)O/N=C(\N)c2ccccn2)cc1,10µM*,nt,-91*,nt,nt,nt
COc1ccc(Cl)cc1NC(=O)CCCS(=O)(=O)c1nc(-c2ccc(OC)c(OC)c2)cc(C(F)(F)F)n1,?,-4%[46.1 µM],-99*,-13%,?,-12%
CCN(C(=O)C1CCN(c2nc(-c3ccc(OC)cc3)no2)CC1)c1ccc(OC)cc1,?,nt,-73*,?,nt,-14%
O=C1C=C(c2ccccc2)C(=O)N1Nc1ccccc1,35µM*,?,30,-16%,-1%,-8%
CCn1c(C)c(C(=O)O)c2cc(OC)c3ccccc3c21,-12%,nt,-29,nt,nt,nt
COc1ccc(OC)c(N(CC(=O)NCC2CCCO2)S(=O)(=O)c2ccccc2)c1 (stereo not given),21%,-1%,-63*,-4%,-10%[46.1 µM],-13%
COc1cc(C(=O)OCCN2CCOCC2)cc(OC)c1OC,nt,9%,48,-8%,-1%,-1%
Cc1nnc(SCC(=O)c2cc(C)n(-c3c(C)n(C)n(-c4ccccc4)c3=O)c2C)s1,-13%,4%,-1,-4%,-14%,-8%
CC1CCC2(CC1)NC(=O)N(NC(=O)C1CCN(C(=O)c3ccc(Cl)cc3)CC1)C2=O (stereo not given),-25%,8%,-27,-10%,-24%[46.1 µM],i
CCN(Cc1ccccc1)C(=O)CN1C(=O)COc2ccc(S(=O)(=O)N3CCCCCC3)cc21,-11%,-21%[46.1 µM],-77*,-8%,-23%[46.1 µM],-14%
CC(=O)N1CCN(Cc2nc3cc(NC(=O)c4ccc(Cl)cc4)ccc3n2C)CC1,?,-17%,-80*,-22%,-19%,-7%
CCCOC(=O)c1ccc(NC(=O)COC(=O)C2CCN(c3ccc(C(F)(F)F)cn3)CC2)cc1,22%,nt,62,nt,nt,nt
CCC=CC[C@@]1(C(=O)OC)C=C[C@@H](C)[C@H](c2ccccc2Br)N1C(=O)C(F)(F)F,nt,nt,nt,nt,-1%[14.2 µM],nt
O=C(COC(=O)c1ccccc1C(=O)c1ccc(Cl)cc1)NCCc1ccccc1,-17%,-19%,-76*,?,?,?
Cc1ccc(NC(=O)CN(C)S(=O)(=O)c2cccs2)c(Br)c1,49%,?,53,-13%,29%[46.1 µM],-21%
CN(C(=O)c1ccc2c(c1)N(Cc1cccc(Cl)c1)C(=O)c1ccccc1S2(=O)=O)C1CCCCC1,-4%,10µM*,-79*,-2%,nt,-3%
COc1ccc(CN2CCC3(CC2)c2ccccc2[C@@H](NC(=O)c2ccco2)[C@@H]3OC)c(O)c1,-6%,nt,nt,-3%,nt,-17%
COCCCNC(=O)C1CCN(c2cc(C)nc3c(-c4ccc(OC)c(OC)c4)c(C)nn23)CC1,0%,1%[46.1 µM],4,1%,11%[46.1 µM],1%
CCCn1c2c(c(=N)c3c1CCC3)CCCC2,?,?,-97*,-22%,?,-20%
COc1ccc(N2CCN(c3ncnc4scc(-c5ccc(F)cc5)c34)CC2)cc1,28µM*,-11%,-40,-24%,?,i
O=C(NC(=S)Nc1cccc(S(=O)(=O)NC2=NCCC2)c1)c1cc(-c2ccco2)nc2ccccc12,-10%,-12%,-81*,-19%,?,?
CC(SCC(=O)Nc1ccccc1Br)c1nc2ccccc2c(=O)[nH]1 (stereo not given),-7%,?,-15,-27%,?,-1%
Cc1cccc(C(=O)N[C@H]2CC[C@@]34CCCN3C(=O)CCC[C@H]4[C@H]2Cc2ccccc2)c1,nt,nt,-27,nt,nt,nt
CCn1nc(C)cc1C(=O)NCC1Cc2cc(C)cc(-c3ccccc3C(=O)OC)c2O1 (stereo not given),-13%,nt,nt,-15%,nt,0%
C=CCNC(=O)c1ccc2nc(Cc3ccc(OC)cc3)oc2c1,31%,5.6µM*,81,-24%,?,-18%
SMILES,FMDV inh,Lassa entry inh,HCMV antiviral,VACV Venus inh,MARV entry inh,Vaccinia mCherry
Cc1nnnn1/C(=C\c1ccccc1)C(=O)OCC(=O)Nc1cccc(S(=O)(=O)N(C)C)c1,14µM*,nt,-61*,nt,nt,nt
CC(C)NS(=O)(=O)c1ccc2nc(NC(=O)c3cncc(Br)c3)sc2c1,3%,24%[46.1 µM],-8,-10%,nt,-5%
O=C(c1csnn1)N1CCC[C@@]2(CCN(c3ccccn3)C2)C1,-20%,nt,nt,nt,nt,nt
CCc1cccc(C)c1NC(=O)c1cccc(C(=O)Nc2c(C)cccc2CC)c1,-15%,-27%[46.1 µM],-16,1%,nt,-2%
CN1/C(=C\C(=O)C(F)F)C(C)(C)c2ccccc21,?,-2%,10,-14%,3%,nt
Cc1ccc2nc(N(CCCN(C)C)C(=O)c3ccc(S(=O)(=O)N4CCc5ccccc5C4)cc3)sc2c1,?,?,-103*,?,?,?
